In the supplement of paper PMC9262897, “Low-cost anti-mycobacterial drug discovery using engineered E. coli” (Nature Communications, 2022) one finds growth data, which are given here for 4 compounds.

What all share (experiment): growth (OD600 after 10 h); higher = more growth (less inhibition)
In experiment [1] the test system is E. coli TESEC Alr+ wild-type control. Particulars: compound 0.1 mM; raw OD600 reference: median of DMSO wells 0.241, cell-free background 0.041. The protocol:
(§1)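 TESEC Mtb Alr E. coli, or the Alr+ wild-type control, in 384-well plates with Prestwick library compounds at 0.1 mM and 1% DMSO, across arabinose induction levels of 1E3 to 1E7 nM. Growth is read as OD600 after 10 h at 37 °C in triplicate biological replicates.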

Experiment [2] deals with E. coli TESEC Mtb Alr. The following applies: compound 0.1 mM. The protocol:
as §1

Experiment [3] has as its system E. coli TESEC Mtb Asd. The following applies: compound 0.1 mM. The protocol: (§2)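 TESEC E. coli strains in which the native enzyme is deleted and replaced by arabinose-inducible Mtb Asd, DapB, CysH or TrpD, each grown in its selective medium. Strains were screened against the Prestwick library at 0.1 mM and 1% DMSO in 384-well format at low and high arabinose induction. Growth is read as OD600 after 10 h in triplicate.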

The test system of experiment [4] is E. coli TESEC Mtb DapB. Particulars: compound 0.1 mM. The procedure: as §2
For experiment [5], the system named is E. coli TESEC Alr+ wild-type control. The following applies: compound 0.1 mM; raw OD600 reference: median of DMSO wells 0.49, cell-free background 0.052. The protocol: (§3)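 TESEC Mtb Alr E. coli (ΔaraC ΔtolC ΔentC Δalr ΔdadX, arabinose-inducible Mtb Alr) or the Alr+ wild-type control strain, grown in defined M9-fructose medium without D-alanine in 96-well plates with Prestwick library compounds at 0.1 mM and 1% DMSO. Low Alr induction is 0.1 µM arabinose and high induction is 10 mM arabinose.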

The subject of experiment [6] is E. coli TESEC Mtb Alr. The following applies: compound 0.1 mM. The procedure:
as §3
The source holds these as a separate data set.

[7] abbreviates: arabinose 1000 nM, raw OD600 reference: median of DMSO wells 0.294, cell-free background 0.041.
Where [8] appears, read: arabinose 10000 nM, raw OD600 reference: median of DMSO wells 0.264, cell-free background 0.041.
The mark [9] stands for this setting: arabinose 100000 nM, raw OD600 reference: median of DMSO wells 0.201, cell-free background 0.041.
Setting [10] is: arabinose 1000000 nM, raw OD600 reference: median of DMSO wells 0.193, cell-free background 0.041.
[11] abbreviates: arabinose 10000000 nM, raw OD600 reference: median of DMSO wells 0.146, cell-free background 0.041.
Where [12] appears, read: arabinose induction (level): High, raw OD600 reference: median of DMSO wells 0.331, cell-free background 0.041.
[13] abbreviates: arabinose induction (level): Low, raw OD600 reference: median of DMSO wells 0.417, cell-free background 0.041.
The mark [14] stands for this setting: arabinose induction (level): High, raw OD600 reference: median of DMSO wells […], cell-free background 0.041.
Setting [15] is: arabinose induction (level): Low, raw OD600 reference: median of DMSO wells 0.227, cell-free background 0.041.
Where [16] appears, read: arabinose 100 nM, raw OD600 reference: median of DMSO wells 0.413, cell-free background 0.052.
Setting [17] is: arabinose 10000000 nM, raw OD600 reference: median of DMSO wells […], cell-free background 0.052.

Structures can show the parent of a compound that is named as a salt. ± gives the standard deviation of the averaged measurements.

Regarding `CC(C)(C)NC[C@H](O)c1ccc(O)c(CO)c1` [Levalbuterol hydrochloride], the growth in experiment [1] is 0.235 ± 0.005; in experiment [2] (setting [7]), 0.305 ± 0.011; in experiment [2] (setting [8]) it was 0.273 ± 0.0041; in experiment [2] (setting [9]) it was 0.197 ± 0.0075; in experiment [2] (setting [10]), 0.214 ± 0.023; in experiment [2] (setting [11]), 0.141 ± 0.0037. In addition, the growth in experiment [3] (setting [12]) came to 0.242 ± 0.05; in experiment [3] (setting [13]), 0.32 ± 0.084; in experiment [4] (setting [14]), 0.168 ± 0.033; in experiment [4] (setting [15]) it was 0.179 ± 0.088; in experiment [5], 0.608 ± 0.014; in experiment [6] (setting [16]) it was 0.4232 ± 0.00093. The compound further yielded a growth in experiment [6] (setting [17]) of 0.318 ± 0.01.
Consider `CC(Oc1ccccc1)C(=O)N[C@@H]1C(=O)N2[C@@H]1SC(C)(C)[C@@H]2C(=O)O` (some centres not stated) [Phenethicillin potassium salt], for which the growth in experiment [1] was 0.267 ± 0.018; in experiment [2] (setting [7]) it was 0.311 ± 0.019; in experiment [2] (setting [8]), 0.266 ± 0.0071; in experiment [2] (setting [9]), 0.223 ± 0.018; in experiment [2] (setting [10]) it was 0.19 ± 0.006; in experiment [2] (setting [11]), 0.139 ± 0.0076. Moreover, the growth in experiment [3] (setting [12]) was found to be 0.306 ± 0.05; in experiment [3] (setting [13]), 0.438 ± 0.011; in experiment [4] (setting [14]) it was 0.226 ± 0.0034; in experiment [4] (setting [15]) it was 0.249 ± 0.02; in experiment [5], 0.482 ± 0.075; in experiment [6] (setting [16]) it was 0.398 ± 0.0069. In experiment [6] (setting [17]), this compound displayed a growth of 0.367 ± 0.0061.
As to `CN(C)CCOC(=O)COc1ccc(Cl)cc1` [Meclofenoxate hydrochloride], the growth in experiment [1] was found to be 0.235 ± 0.0029; in experiment [2] (setting [7]), 0.3 ± 0.018; in experiment [2] (setting [8]), 0.267 ± 0.0092; in experiment [2] (setting [9]), 0.199 ± 0.013; in experiment [2] (setting [10]), 0.184 ± 0.0027; in experiment [2] (setting [11]) it was 0.138 ± 0.0014. The growth in experiment [3] (setting [12]) was 0.355 ± 0.032; in experiment [3] (setting [13]) it was 0.426 ± 0.029; in experiment [4] (setting [14]), 0.199 ± 0.014; in experiment [4] (setting [15]), 0.204 ± 0.019; in experiment [5], 0.511 ± 0.083; in experiment [6] (setting [16]), 0.4 ± 0.013. In addition, the growth in experiment [6] (setting [17]) is 0.313 ± 0.014.
For `CCC1(c2ccccc2)C(=O)NCNC1=O` [Primidone], the growth in experiment [1] is 0.243 ± 0.011; in experiment [2] (setting [7]), 0.296 ± 0.0094; in experiment [2] (setting [8]), 0.255 ± 0.0076; in experiment [2] (setting [9]), 0.201 ± 0.012; in experiment [2] (setting [10]), 0.18 ± 0.0097; in experiment [2] (setting [11]), 0.144 ± 0.0039. The growth in experiment [3] (setting [12]) was found to be 0.448 ± 0.024; in experiment [3] (setting [13]) it was 0.463 ± 0.043; in experiment [4] (setting [14]), 0.208 ± 0.014; in experiment [4] (setting [15]) it was 0.249 ± 0.013; in experiment [5] it was 0.567 ± 0.028; in experiment [6] (setting [16]), 0.408 ± 0.015. Besides, the growth in experiment [6] (setting [17]) was 0.333 ± 0.0042.
